This is part of a sample that, as a whole, favours compounds with a hit. Of some 83,000 tested, about 20% had one in any assay.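 Values shown are percent growth following 48 h exposure of cells in 96-well plates to a single concentration of compound; below 10 was considered active.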 Active and inactive are the calls of the source.
What was measured:
Assay in all cases: NCI-60 one-dose screen, 48 h (100 = growth as untreated, 0 = no growth, -100 = all killed)
Details in all cases: 10 µM unless noted
[1] = system: SR leukemia
[2] = system: RPMI-8226 leukemia
[3] = system: OVCAR-8 ovarian
[4] = system: OVCAR-5 ovarian
[5] = system: OVCAR-4 ovarian
[6] = system: SK-OV-3 ovarian
[7] = system: OVCAR-3 ovarian
[8] = system: NCI/ADR-RES ovarian
[9] = system: IGROV1 ovarian
[10] = system: HS 578T breast

SMILES | growth [1] | growth [2] | growth [3] | growth [4] | growth [5] | growth [6] | growth [7] | growth [8] | growth [9] | growth [10]
COc1cccc(/C=C/c2c(C(=O)O)cccc2[N+](=O)[O-])c1OC | 103% (inactive) | 107% (inactive) | 110% (inactive) | 103% (inactive) | 113% (inactive) | 88.2% (inactive) | 102% (inactive) | 109% (inactive) |  | 
O=c1[nH]c(-c2cn(-c3ccc(Cl)cc3)nn2)nc2ccccc12 | 80.4% (inactive) | 83.5% (inactive) | 48.5% (inactive) | 102% (inactive) |  | 38.9% (inactive) | 85.4% (inactive) | 63.9% (inactive) | 74.1% (inactive) | 37% (inactive)
COc1cc2c3c(c(=O)oc2cc1OS(=O)(=O)c1ccc(C(F)(F)F)cc1)CCCCC3 | 58.6% (inactive) | 84.8% (inactive) | 93.8% (inactive) | 79.6% (inactive) |  | 83% (inactive) | 87.9% (inactive) | 76.3% (inactive) | 86.7% (inactive) | 56.4% (inactive)
CCN1C(=O)N(CC)C2C1NN=c1s/c(=C\c3ccccn3)c(=O)n12 (stereo not drawn) | 5.28% (active) | 22.5% (inactive) | 31.2% (inactive) | 58.9% (inactive) | 50.2% (inactive) |  | 2.57% (active) | 2.1% (active) | 43.7% (inactive) | 7.13% (active)
O=C(Nc1ccc(I)cc1)c1cc([N+](=O)[O-])ccc1O | 36.6% (inactive) | 10.1% (inactive) | 39.9% (inactive) | 54.8% (inactive) |  | 38.6% (inactive) | 18.3% (inactive) |  | 39.6% (inactive) | 16.1% (inactive)
CCC(=O)Oc1cc(/C=C/C(=O)O[C@H]2C[C@H]3CN4CCc5c([nH]c6cc(OC)ccc56)[C@@H]4C[C@@H]3[C@@H](C(=O)OC)[C@@H]2OC)ccc1OC | 1.95% (active) | 39.9% (inactive) | 86.8% (inactive) | 87% (inactive) |  | 86.5% (inactive) | 73.1% (inactive) | 87.1% (inactive) | 88.5% (inactive) | 56.5% (inactive)
C#CCN1C(=O)/C(=c2\sc3n(c2=O)NC2C(N=3)N(CC)C(=O)N2CC)c2ccccc21 (stereo not drawn) | 15.5% (inactive) | 59.3% (inactive) | 66.9% (inactive) | 73.8% (inactive) | 51.9% (inactive) |  | 23.1% (inactive) | 41.7% (inactive) | 66% (inactive) | 56.6% (inactive)
COc1ccc(C2CC(=O)Nc3c2c(C)nn3-c2nc3ccccc3[nH]2)cc1OC (stereo not drawn) | 32.8% (inactive) | 85.4% (inactive) | 62% (inactive) | 111% (inactive) | 62% (inactive) | 17.7% (inactive) | 83.2% (inactive) | 77.7% (inactive) |  | 
CCN1C(=S)N(CC)C2Nn3c(s/c(=C4\C(=O)N(C)c5ccccc54)c3=O)=NC21 (stereo not drawn) | 22.6% (inactive) | 36.8% (inactive) | 54.5% (inactive) | 67.5% (inactive) | 47.5% (inactive) |  | 20.2% (inactive) |  | 53.3% (inactive) | 
CC(=O)/C=C/c1cc2cc(Cl)ccc2[nH]c1=O | 5.65% (active) | 54.5% (inactive) | 92.2% (inactive) | 95.3% (inactive) | 90.5% (inactive) | 88.7% (inactive) | 84.7% (inactive) | 100% (inactive) |  | 89.7% (inactive)
COc1ccc(/C=C/c2nc(N3CCOCC3)c3nc(Cl)c(Cl)cc3n2)cc1OC | 83.3% (inactive) | 98.7% (inactive) | 99% (inactive) | 109% (inactive) | 108% (inactive) | 105% (inactive) |  | 99.4% (inactive) |  | 113% (inactive)
Cc1cccc2cc(/C=C/C(=O)/C=C/c3ccc(Cl)cc3)c(=O)[nH]c12 | 0.572% (active) | 6.05% (active) | 21.8% (inactive) | 84.8% (inactive) | 58% (inactive) | 91.5% (inactive) | 13.9% (inactive) | 94.8% (inactive) |  | 50.9% (inactive)
COc1ccc(C(=O)/C=C/c2cc(C(=O)c3cc(OC)c(OC)c(OC)c3)ccc2OC)cc1 | 6.69% (active) | 14.6% (inactive) | 43.8% (inactive) | 45% (inactive) |  | 90% (inactive) | 60.6% (inactive) | 26.5% (inactive) | 62.2% (inactive) | 62.5% (inactive)
CCCCCC/C=C\CCCCCCCCOc1ccc(CCOP(=O)(O)OCC[N+](C)(C)C)cc1 | 50.7% (inactive) | 23.8% (inactive) | 80.9% (inactive) | 90.3% (inactive) | 86.1% (inactive) |  | 74.8% (inactive) | 100% (inactive) | 42.6% (inactive) | 89.5% (inactive)
COc1ccc(/C=C/C(=O)/C=C/c2cc3ccc(Cl)cc3[nH]c2=O)cc1 | -0.34% (active) | 19.9% (inactive) | 81.4% (inactive) | 108% (inactive) | 92.9% (inactive) | 91% (inactive) | 75.4% (inactive) | 103% (inactive) |  | 90.5% (inactive)
Cc1oc2nc[nH]c(=O)c2c1C(=O)/C=C/c1ccc(Cl)cc1Cl | 33% (inactive) | 28.4% (inactive) | 45.4% (inactive) | 134% (inactive) | 68.6% (inactive) |  | 48.6% (inactive) | 43% (inactive) | 89.2% (inactive) | 102% (inactive)
COc1cccc(/C=C/C(=O)c2sc(Nc3ccc(O)cc3)nc2C)c1 | 35.8% (inactive) | 4.79% (active) | 99.4% (inactive) | 111% (inactive) |  | 103% (inactive) | 75.7% (inactive) |  | 88.1% (inactive) | 103% (inactive)
CCCCn1c(=O)c(C2CNC(=O)c3ccccc3N2)cc2ccccc21 (stereo not drawn) | 102% (inactive) | 109% (inactive) | 114% (inactive) | 96.3% (inactive) | 103% (inactive) | 97.2% (inactive) | 99.7% (inactive) | 100% (inactive) |  | 94.6% (inactive)
Nc1ccc(S(=O)(=O)c2ccc(Cl)cc2)cc1 | 112% (inactive) | 101% (inactive) | 107% (inactive) | 90.1% (inactive) |  | 109% (inactive) | 98.8% (inactive) | 95.2% (inactive) | 97.3% (inactive) | 96% (inactive)
COc1ccc(-c2nc(-c3nc4ccc(F)cc4[nH]3)cc3c2[nH]c2ccccc23)cc1 | 15.5% (inactive) | -5.03% (active) | 13.6% (inactive) | 77.8% (inactive) |  | 87% (inactive) | 42.3% (inactive) | 19.7% (inactive) | 27% (inactive) | 42.4% (inactive)
COC(=O)[C@H]1[C@H](OC)[C@@H](OC(=O)/C=C/c2ccncc2)CC2CN3CCc4c([nH]c5cc(OC)ccc45)[C@@H]3C[C@@H]21 (stereo partly drawn) | 78.3% (inactive) | 57.4% (inactive) | 81% (inactive) | 106% (inactive) |  | 89.1% (inactive) | 89.8% (inactive) | 81.8% (inactive) | 85.2% (inactive) | 77.5% (inactive)
CNC(=O)c1cc(Oc2ccc3c(c2)sc2nc(-c4ccc(Cl)cc4)cn23)ccn1 | 82.9% (inactive) | 92.4% (inactive) |  | 113% (inactive) | 55.2% (inactive) | 66.2% (inactive) | 82.7% (inactive) | 84.7% (inactive) | 87.6% (inactive) | 70.5% (inactive)
CCCn1c(=S)sc2c(Cl)nc(C)nc21 | 123% (inactive) | 99.1% (inactive) | 105% (inactive) | 109% (inactive) |  | 90.5% (inactive) | 88.6% (inactive) | 106% (inactive) |  | 36.8% (inactive)
Cc1ccc(Oc2nc3ccccc3cc2-c2nnc(Cn3c(COc4ccccc4)nc4ccccc43)o2)cc1 | -7.62% (active) | -4.32% (active) | 25.5% (inactive) | 87.7% (inactive) |  | 77.3% (inactive) | 35.7% (inactive) | 34.6% (inactive) | 37.8% (inactive) | 72.4% (inactive)
C/C(=C\c1csc(C)n1)[C@@H]1C[C@@H]2O[C@]2(C)CCC[C@H](C)[C@H](O)[C@@H](C)C(=O)C(C)(C)[C@@H](O)CC(=O)N1 | -39.1% (active) | -45.3% (active) | -74% (active) | -6.81% (active) |  | -8.54% (active) | -100% (active) | -70.2% (active) | -85.5% (active) | -61.7% (active)
O=S(=O)(NCCCNc1nccc(-c2c(-c3ccc(O)cc3)nc3sccn23)n1)c1ccc(F)cc1 | 3.07% (active) | -13% (active) | 14.2% (inactive) | 14.4% (inactive) |  | -4.21% (active) | 23% (inactive) | 48.9% (inactive) | 5.53% (active) | 11.5% (inactive)
O=C(c1c[nH]c2ccccc12)C(Sc1nc2ccccc2c(=O)[nH]1)c1ccccc1 (stereo not drawn) | 67.9% (inactive) | 91.1% (inactive) | 93.3% (inactive) | 88% (inactive) |  | 104% (inactive) | 96.6% (inactive) | 99.8% (inactive) | 19.1% (inactive) | 88.6% (inactive)
C=C1C(=O)O[C@H]2[C@H]1CC/C(Cn1cc(-c3ccccc3C(F)(F)F)nn1)=C\CC[C@@]1(C)O[C@@H]21 | 2.59% (active) | -29.4% (active) | -27.1% (active) | -18.6% (active) |  | 79.1% (inactive) | -93.8% (active) | 19.6% (inactive) | -21.4% (active) | 39.1% (inactive)
COc1cc2nc(SCc3cc(OC)c(OC)c(OC)c3)n(Cc3ccccc3)c(=O)c2cc1OC | 6.25% (active) | 54.8% (inactive) |  | 53.7% (inactive) | 44.2% (inactive) | 29.8% (inactive) | 6.2% (active) | -15.8% (active) | 39.2% (inactive) | 26.7% (inactive)

Reference: PubChem BioAssay (NCI)
